These results are taken from PubChem BioAssay AID1347416 (National Center for Advancing Translational Sciences (NCATS), 2020).

SMILES strings stand for the structures. The campaign covered roughly 4,100 compounds. About 1,600 (39%) were called active. About 25% were inconclusive and are not listed. This is one part of the list. Values without a mark were called inactive. Calls follow the shape of the dose curve; as a rule, active = well fitted inhibition curve with a large enough effect; inconclusive = small, poorly fitted or top-dose-only effect; inactive = no such curve, though single readings can be large or run the other way.
% is scaled to controls: 0 for no effect and ±100 for the full control effect; potency is read from the fitted curve at half-maximal effect.

A short description of this test: qHTS Validation assay for Inhibitors of Plasmodium falciparum Dd2 growth in vitro. Also: nearly all actives have a fitted effect of over 70% in size. The settings on record: P. falciparum Dd2 in RBCs, SYBR Green growth, 72 h; series mostly up to 28.7 µM; activity change, negative = inhibition: at the top concentration. In a few lines:
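P. falciparum Dd2-infected red blood cells (2.5% hematocrit, 0.3% parasitemia) grown 72 h at 37 °C under 5% O2 with compounds in a titration, 29 uM to 0.5 nM final. Growth read as SYBR Green-1 fluorescence after ~16 h lysis; artesunate 300 nM as positive control.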
(In qHTS, concentration-response curves come from the screen itself.)
As to `CCN(CC)CCNC(=O)c1ccc(NC(=O)c2ccc(S(=O)(=O)N3CCCCCC3)cc2)cc1`, the Potency is 8.41 µM (active).
Still for that read-out and setting: the result for `COc1cc(O)c(C(CCN2CCOCC2)c2ccc3c(c2)OCO3)c(OC)c1` (stereo not drawn) reads 4.22 µM (active).
Consider `CC(C)(C)c1ccc(-c2noc(-c3ncn4c3COC(c3ccc(F)cc3)C4)n2)cc1` (stereo not drawn), for which the Potency is 15 µM (active).
On the same count and under the same terms, the result for `OCCNc1nc(Nc2ccc(Br)cc2)nc2ccccc12` reads 2.66 µM (active).
Take `Cn1c(-n2cccc2)c(-c2c(-c3ccc(F)cc3)[nH]c3c2c(=O)n(C)c(=O)n3C)c(=O)n(C)c1=O`: the “activity change, negative = inhibition” value was 45.5%.
In the case of `Cc1cc(N2CCN(C)CC2)nc2ccc(NC(=O)Nc3cccc(Cl)c3)cc12`, the Potency is 4.22 µM (active).
With `CCOc1ccc(OCC)c(NC(=O)c2nnn(CC(=O)Nc3cc(Cl)ccc3OC)c2N)c1`, the “activity change, negative = inhibition” value is 35%.
On to `CCN1CCN(c2nc3c(s2)CN(C(=O)Cc2cccnc2)CC3)CC1`, for which the “activity change, negative = inhibition” value was 29.4%.
On the same count and under the same terms, the result for `O=C(COc1ccc2ccccc2c1)Nc1nccs1` reads 15.3%; that for `COc1cc(C(=O)Nc2ccccc2OCc2cc(=O)n3cc(C)sc3n2)cc(OC)c1OC`, 29.8%.
For `CNCC(=O)N1CCC2(CC1)CN(CCOc1ccccc1)C(=O)O2`, the “activity change, negative = inhibition” value is 40.8%.
`Cc1cc(C)c(CNC(=O)c2cc(-c3cccnc3)cc3c2OCCN3C(C)C)c(=O)[nH]1`: the Potency was 19.3 µM (active).
The same measure, in the same setting: the result for `O=C(Nc1nc(-c2ccccn2)cs1)Nc1ccc(F)cc1F` reads 5.31 µM (active).
As for `CCN1CCN(C(=O)c2ccc3c(c2)N(Cc2ccc(Cl)cc2)C(=O)c2ccccc2S3=O)CC1` (stereo not drawn), the Potency was 0.668 µM (active).
In the case of `O=C(C1Cn2cccc2C(=O)N1Cc1ccccc1)N1CCN(c2ncccn2)CC1` (stereo not drawn), the “activity change, negative = inhibition” value was -10.5%.
In the case of `COc1cc(NC(=O)c2cc(-c3cccs3)on2)c(OC)cc1Cl`, the “activity change, negative = inhibition” value was 4.63%.
With `CCc1cccc(C)c1Nc1c(-c2cccc(O)c2)nc2sccn12`, the “activity change, negative = inhibition” value is 0.531%.
`CN1CCN(c2cc(=O)c3ccnc(-c4cn[nH]c4)c3o2)CC1`: the “activity change, negative = inhibition” value is 14.8% [at 43.1 µM].
With `CCN1C(=O)c2cccc3c(S(=O)(=O)Nc4ccccc4)ccc1c23`, the “activity change, negative = inhibition” value was 37.8%.
With `CCCc1nnc([C@H]2CCN(C(=O)c3ccccc3)C2)o1`, the “activity change, negative = inhibition” value is -19.5% [at 57.5 µM].
With `CCN1CCN(C(=O)c2ccc(-c3nnc4ccc(NC(=O)C5CC5)cn34)cc2)CC1`, the Potency is 6.68 µM (active).
Turning to `CCN1CCN(Cc2c(O)ccc3c(=O)c(Oc4ccccc4C(C)C)c(C(F)(F)F)oc23)CC1`, the Potency was 0.596 µM (active).
As for `CCOc1ccccc1C(=O)N1CC(=O)Nc2ccc(Cl)cc2C1c1ccccc1` (stereo not drawn), the Potency is 9.44 µM (active).
As for `CC(C)[C@@H]1CN(S(=O)(=O)c2ccc(Cl)cc2Cl)C[C@H]1N(C)C`, the Potency was 6.68 µM (active).
The same measure, in the same setting: the result for `CCN1CCN(Cc2ccc(NC(=O)c3cc(NC(=O)c4cncc(-c5ccc(C#N)cc5)c4)cc(OC)c3)cc2C(F)(F)F)CC1` reads 0.596 µM (active); that for `CN1CCC(Nc2ncc3ncnc(Nc4ccc(F)c(Cl)c4)c3n2)CC1`, 10.6 µM (active).
Take `COc1cc(O)c(C(CCN2CCCC(C)C2)c2cc(OC)c(OC)c(OC)c2)c(OC)c1` (stereo not drawn): the Potency was 1.88 µM (active).
For `CNCC(=O)N1CCC2(CC1)CN(Cc1ccccc1)CC2CO` (stereo not drawn), the “activity change, negative = inhibition” value was 8.38%.
On the same count and under the same terms, the result for `CCO[C@H]1OC(C(=O)N2CCN(Cc3ccccc3)CC2)=C[C@@H](C2CCCCC2)[C@@H]1CCCO` reads -29.6%; that for `Cn1cc(-c2cccc(CO)c2)c2nc(COc3ccc(Cl)cc3)cn2c1=O`, -17.2% [at 43.1 µM].
With `CSc1nnc(-c2cc3ccccc3cc2O)n1C`, the Potency is 7.5 µM (active).
On to `COc1ccc(NC(=O)c2cccc3c2CCN3C(=O)Nc2ccc(F)cc2)c(C)c1`, for which the “activity change, negative = inhibition” value is -18.7%.
Take `CCCN(CCC)CCCNc1ccc(C(=O)Nc2cccc(OC)c2)cc1[N+](=O)[O-]`: the Potency is 5.96 µM (active).
Take `CCCc1nn2c(=O)cc(COC(=O)c3cccc(NC(=O)COc4ccccc4C)c3)nc2s1`: the Potency is 13.3 µM (active).
Consider `CCc1ccc(CNC(=O)C2CCN(c3cc(C(F)(F)F)nc(C)n3)CC2)cc1`, for which the “activity change, negative = inhibition” value was 0.317%.
The same measure, in the same setting: the result for `O=C(COC(=O)c1ccc(-n2cnnn2)cc1)c1ccc(Br)cc1` reads 22.8%.
For `COc1cnc(-c2ccccn2)nc1Oc1ccc(C(C)(C)C)cc1`, the “activity change, negative = inhibition” value is 66.3%.
With `Cc1nn(C)cc1CN(C)C(=O)CC12CC3CC(CC(C3)C1)C2`, the “activity change, negative = inhibition” value was 21.6%.
On to `Cc1ccc(C2Cn3nnc(-c4noc(-c5n[nH]c6c5CCCC6)n4)c3CO2)cc1` (stereo not drawn), for which the Potency is 13.3 µM (active).
For `O=C(Nc1cccc(C(F)(F)F)c1)O[C@@H]1CO[C@H]2[C@@H]1OC[C@@H]2NS(=O)(=O)c1cccs1`, the “activity change, negative = inhibition” value was 12.6%.
Take `Cc1cc(C)c2oc(=O)cc(CN3CCCCC3)c2c1`: the Potency is 13.3 µM (active).
As for `COc1ccc(C)cc1-n1c(-c2ccc(Cl)cc2)cc2c1CC(C)(C)CC2=O`, the Potency was 2.99 µM (active).
On the same count and under the same terms, the result for `CSc1cccc(Nc2nc3c(S(=O)(=O)c4ccccc4)nnn3c3ccc(Cl)cc23)c1` reads 1.88 µM (active); that for `CN(C)CCCNc1ccc(-c2cc(Nc3cccc(Cl)c3)ncn2)cn1`, 9.44 µM (active).
Same read-out and setting: the result for `O=C(NC(c1ccc(Cl)cc1)c1cc(Cl)c2cccnc2c1O)c1cccnc1` (stereo not drawn) reads 5.96 µM (active); that for `CCOC(=O)N1CCc2c(sc3c2c(=O)n(Cc2ccccc2)c(=O)n3Cc2ccccc2Cl)C1`, 4.73 µM (active); that for `CCc1ccc(Oc2c(C(F)(F)F)oc3c(CN4CCCC(C)C4)c(O)ccc3c2=O)cc1` (stereo not drawn), 1.33 µM (active).
Still for that read-out and setting: the result for `CCN1CCCC1CNc1ncnc2c1[nH]c1ccc(Cl)cc12` (stereo not drawn) reads 2.99 µM (active).
Regarding `Cc1ccccc1NC(=O)c1c(NC(=O)c2ccco2)sc2c1CCC(C(C)(C)C)C2` (stereo not drawn), the Potency is 13.3 µM (active).
For the compound `CN(Cc1cccnc1)Cc1ccccc1C(F)(F)F`, the “activity change, negative = inhibition” value is 31.1% [at 43.1 µM].
On to `Cc1ccc(NC(=O)c2c(C)oc3ccc(O)c(CN4CCCCCC4)c23)cc1`, for which the Potency was 2.11 µM (active).
As to `O=C(NC1CC1)C1COC2(CCN(C(=O)c3ccc(F)cc3)CC2)N1C(=O)c1cccc(F)c1` (stereo not drawn), the “activity change, negative = inhibition” value was -4.58%.
As to `C=C(C)COc1ccc(-c2[nH]ncc2Oc2ccccc2OCC)c(O)c1`, the Potency is 2.99 µM (active).
The same measure, in the same setting: the result for `CC1=C[C@@H](CN2CCOCC2)[C@H](C(C)C)C[C@H]1Cc1nnc(-c2ccc([N+](=O)[O-])cc2)o1` reads 9.44 µM (active).
Turning to `CCOC(=O)c1ccc2c(c1)[C@@H]1C=CC[C@@H]1[C@H](c1cccc(OC)c1OC)N2`, the Potency was 2.66 µM (active).
Take `CCOc1cc(CNCC(O)c2ccccc2)cc(Cl)c1OC` (stereo not drawn): the Potency is 3.35 µM (active).
On to `CC(=O)Nc1ccc(NS(=O)(=O)c2cc(Br)cc3c2N(C(=O)C2CC2)CC3)cc1`, for which the “activity change, negative = inhibition” value was 25.6%.
For `COc1ccc(NC(C)C(=O)Nc2cc(C(F)(F)F)ccc2N2CCOCC2)c(OC)c1` (stereo not drawn), the Potency was 0.842 µM (active).
`Cc1noc(-c2cccs2)c1C(=O)NC(C)c1cccc2ccccc12` (stereo not drawn): the Potency is 0.668 µM (active).
The same measure, in the same setting: the result for `COc1ccc(CN2CC(Oc3ccccc3C(=O)NCc3ccccc3)C2)c(OC)c1` reads 10.6 µM (active); that for `O=C(c1nc(-c2cccc(C(F)(F)F)c2)c2cnccn12)N1CCCC1`, 10.6 µM (active); that for `Fc1cccc(NC(=S)NNc2c3ccccc3nc3ccccc23)c1`, 15 µM (active).
On to `COc1ccc(C(=O)N2CCN(c3nnc4cccc(C)n34)CC2)cc1F`, for which the “activity change, negative = inhibition” value is 6.68%.
For `Cc1ccc(CSC2=Nc3ccccc3C3=NC(CC(=O)NCc4ccco4)C(=O)N23)cc1` (stereo not drawn), the Potency was 6.68 µM (active).
Still for that read-out and setting: the result for `COc1cccc(CN2C(=O)OC3(CCN(Cc4c[nH]c5ccccc45)CC3)C2(C)c2cccnc2)c1` (stereo not drawn) reads 8.41 µM (active).
Turning to `Cc1ccc(CNCc2cc3c(C(C)(C)C)nn(-c4ccccc4)c3[nH]c2=O)cc1`, the Potency was 0.266 µM (active).
For the compound `CCOc1nc(N=C(N)N)nc2c(C)cccc12`, the Potency is 10.6 µM (active).
Turning to `CCN(CC)C(=O)[C@@H](C)C1CC[C@@]2(C)CC[C@H](NC(=O)COc3ccccc3)[C@@H](C)[C@@H]2[C@H]1O` (stereo partly drawn), the “activity change, negative = inhibition” value is 1.65%.
For `COc1cc(OC)c(NC(=O)Cn2c(C)cc3nc4n(c(=O)c32)CCCCC4)cc1Cl`, the “activity change, negative = inhibition” value was -29.8%.
On the same count and under the same terms, the result for `O=C1CCC2(CCN1)CCN(C(=O)C1CCCCC1)CC2` reads 5.58%.
For `O=C(c1cnn2c(C(F)F)cc(-c3ccccc3)nc12)N1CCCCC1c1cccnc1` (stereo not drawn), the Potency was 8.41 µM (active).
Still for that read-out and setting: the result for `CCc1ccc(S(=O)(=O)c2nnn3c2nc(Nc2ccc(F)cc2)c2cc(Cl)ccc23)cc1` reads 2.11 µM (active).
Take `O=C(NCc1ccco1)c1ccc2c(c1)N(Cc1ccc(F)cc1)C(=O)c1ccccc1S2(=O)=O`: the “activity change, negative = inhibition” value was -17.7%.
For `Cc1ccccc1OCCn1cc(C(=O)c2ccco2)c2ccccc21`, the Potency is 5.31 µM (active).
On the same count and under the same terms, the result for `Cc1ccc(C)c(OCCn2cc(C(=O)c3ccco3)c3ccccc32)c1` reads 5.31 µM (active).
For `CCc1nnc(NC(=O)c2cc(Cl)ccn2)s1`, the “activity change, negative = inhibition” value is 197%.
Same read-out and setting: the result for `O=C(NC1CCCc2c1[nH]c1ccccc21)c1ccccc1` (stereo not drawn) reads 6.14%.
For the compound `Cc1nn(-c2ccccc2)c2c1C(c1cccnc1)N1C=C(S(=O)(=O)N3CCCCC3)C=CC1=N2` (stereo not drawn), the Potency is 15 µM (active).
Turning to `COc1ccc(NC(=O)c2ccc(Cl)c(S(=O)(=O)N3CCc4ccccc4C3)c2)cn1`, the Potency is 7.5 µM (active).
Same read-out and setting: the result for `CS(=O)(=O)c1ccc(C(=O)Nc2ccc(-c3nc4ccccc4[nH]3)cc2)cc1` reads 7.5 µM (active); that for `CC(=O)c1sc2c(c1C)c(=O)n(-c1ccc(Cl)cc1)c(=O)n2Cc1cc(=O)n2cc(Cl)ccc2n1`, 7.5 µM (active).
In the case of `CN(CC1CCOCC1)S(=O)(=O)c1ccc(C(F)(F)F)cc1`, the “activity change, negative = inhibition” value is -9.41%.
As to `COCCN1C(=O)CCC2(CNC(=O)CCc3nc4ccccc4[nH]3)CCCC=C12` (stereo not drawn), the “activity change, negative = inhibition” value was 12.1%.
As for `O=C(NCc1nc2ccccc2[nH]1)C1=C[C@@H](c2ccccc2)C[C@@H](OCCCCO)O1`, the “activity change, negative = inhibition” value was 20.8%.
`Fc1ccc(Oc2nc(-c3ccccn3)nc3ccccc23)cc1`: the Potency is 13.3 µM (active).
Turning to `COc1ccc(C2c3[nH]c4ccccc4c3C[C@H]3C(=O)N(C4CCN(Cc5ccccc5)CC4)CC(=O)N23)cc1OC` (stereo partly drawn), the Potency was 2.99 µM (active).
The same measure, in the same setting: the result for `O=C(Nc1cccnc1)c1cc(-c2cccnc2)nc2ccc(Br)cc12` reads 2.66 µM (active).
For `CN1C(=O)C2(c3ccccc31)N(C)CC(c1ccccc1)C21SC(=S)N(Cc2ccco2)C1=O` (stereo not drawn), the Potency is 13.3 µM (active).
